# Screening data (PubChem BioAssay)
# Most compounds without a hit are left out; they make up all but 5.1% or so of the library.
# CRFR2-BP ag: agonists of human CRF-binding protein/CRF-R2 receptor complex. HEK293 CRF-R2/CRF-BP, calcium dye fluorescence (FLIPR); percent of saturating CRF peptide response. activation, % at 13.2 µM. actives 0.46% (n = 350,000);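 active = activation of at least 50%, plus an integration ratio under a set limit after plate pattern correction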;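 note: plate controls were neutral control wells without compound for no effect and CRF at EC100 for full effect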
# CRFBP-R2 block: blocks CRF-induced signaling of the CRF-BP/CRF-R2 complex; HEK293 CRF-R2/CRF-BP, CRF-induced calcium fluorescence; inhibition, % at 11.8 µM; actives 0.59% (n = 350,000); AID 588475;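 active = inhibition of the ligand-induced calcium signal above about 50% at the single tested concentration, limit read from the data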
# MPTP inh: permeability transition pore inhibition | actives 1.4% (n = 360,000) | AID 602449 | inhibition, % at 10 µM | isolated mouse mitochondria, Ca2+ swelling absorbance, 30 min;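 active = inhibition of 50% or more, scaled per plate between neutral and stimulator controls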;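 note: 0% = DMSO wells given calcium and 100% = 1 mM EGTA wells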
# TMEM16A inh: blocks the mouse calcium-activated chloride channel TMEM16A | HEK293 TMEM16A/YFP iodide influx fluorescence, ionomycin | normalized B-score (activity score, 25-100; higher = stronger inhibition) at 10 µM | actives 1.2% (n = 310,000) | Q8BHY3 | AID 588511;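 active = ratio plate-corrected score three or more library SD toward inhibition, starting fluorescence score within five deviations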;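 note: score derived from kinetic fluorescence span divided by baseline fluorescence per well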
# Target sequence (Q8BHY3 whole entry, looked up): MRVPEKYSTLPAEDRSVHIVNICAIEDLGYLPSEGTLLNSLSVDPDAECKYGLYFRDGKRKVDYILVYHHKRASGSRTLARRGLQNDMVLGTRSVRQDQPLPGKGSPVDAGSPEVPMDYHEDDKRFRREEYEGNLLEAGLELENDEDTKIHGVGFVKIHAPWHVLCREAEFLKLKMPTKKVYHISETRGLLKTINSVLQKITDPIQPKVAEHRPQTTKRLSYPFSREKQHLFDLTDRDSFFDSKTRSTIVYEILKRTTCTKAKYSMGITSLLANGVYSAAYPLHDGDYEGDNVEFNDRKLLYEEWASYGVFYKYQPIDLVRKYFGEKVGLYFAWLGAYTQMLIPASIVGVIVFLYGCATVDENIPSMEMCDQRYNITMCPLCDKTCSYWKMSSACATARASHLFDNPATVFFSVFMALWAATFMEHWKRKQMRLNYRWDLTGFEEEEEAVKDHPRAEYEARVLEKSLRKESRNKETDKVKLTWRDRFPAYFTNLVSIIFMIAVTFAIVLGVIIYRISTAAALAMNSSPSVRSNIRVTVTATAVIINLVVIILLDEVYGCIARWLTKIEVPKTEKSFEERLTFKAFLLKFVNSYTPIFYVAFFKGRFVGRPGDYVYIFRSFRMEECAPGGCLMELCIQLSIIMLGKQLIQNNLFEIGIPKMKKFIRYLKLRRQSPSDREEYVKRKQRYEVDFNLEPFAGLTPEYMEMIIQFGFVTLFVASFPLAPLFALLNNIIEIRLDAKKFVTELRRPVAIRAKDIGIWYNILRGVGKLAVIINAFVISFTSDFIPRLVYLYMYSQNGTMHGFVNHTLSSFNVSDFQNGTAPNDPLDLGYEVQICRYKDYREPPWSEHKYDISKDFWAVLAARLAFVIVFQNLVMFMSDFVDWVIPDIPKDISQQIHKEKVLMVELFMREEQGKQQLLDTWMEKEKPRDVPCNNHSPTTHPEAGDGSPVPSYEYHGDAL
# ANO1 activ: activates or potentiates the mouse TMEM16A chloride channel | Q8BHY3 | HEK293 TMEM16A/YFP-H148Q/I152L, iodide quench fluorescence; hits give low values | B-score at 10 µM | actives 0.3% (n = 340,000) | AID 623877;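 active = fluorescence-ratio B-score plate-corrected deviation score at least 3 library SD below zero, with starting fluorescence score within 5 deviations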;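 note: channel opened by trigger with iodide after compound preincubation; score built on the fluorescence ratio of max minus min over baseline; more negative score means more quench and so TMEM16A activation or potentiation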
# GRIN3A LBD mod: NR3A (human) ligand-binding domain modulation; NR3A LBD differential scanning fluorimetry, Tm shift; 0% = protein alone, 100% = glycine-bound protein; AID 1259313; actives 2.5% (n = 340,000); Tm shift relative to glycine control, % at 25 µM;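 active = melting temperature shift of at least 10% of the positive control shift, at one fixed dose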
# * marks the source's active call; other numbers are inactive results; i = inactive; x = no result shown.
SMILES,CRFR2-BP ag,CRFBP-R2 block,MPTP inh,TMEM16A inh,ANO1 activ,GRIN3A LBD mod
Cc1cccc(NC(=O)COC(=O)c2cccc3c2C(=O)c2ccccc2C3=O)c1C,-1,-2,-1,i,i,-13
CCC(C)NC(=O)C1=CCN(S(=O)(=O)c2ccc(C)cc2)CC1 (stereo unspecified),-1,-2,0,i,i,1
COc1ccc(-c2cc(C(=O)OCC(=O)Nc3ccc4c(c3)OCO4)c3ccccc3n2)cc1,-1,-4,9,i,i,15*
COc1ccc(O)c(-c2cc(-c3cccc(Br)c3)n[nH]2)c1,4,48,3,i,i,16*
CCOc1ccc(NC(c2ccccc2)P(=O)(OC)OC)cc1 (stereo unspecified),-1,6,0,i,i,2
CCN(CC)C(=O)Cn1cc(S(=O)(=O)CC(=O)NCCc2ccccc2)c2ccccc21,0,-16,-3,i,i,15*
O=C(c1ccc2ccccc2c1)C1CCCN(C(=O)c2cnccn2)C1 (stereo unspecified),-1,-2,2,i,-4.6*,0
Cc1ccccc1N=Nc1c(C)[nH]n(C(N)=S)c1=O,-2,-10,1,i,i,-5
CCCn1c(=O)c(C(=O)NNC(=O)c2ccc(Cl)cc2Cl)c(O)c2ccccc21,70*,-36,28,i,i,-5
CCC1(c2ccc(F)cc2)NC(=O)N(CC(=O)Nc2ccc(-c3nc4ccc(C)cc4s3)cc2)C1=O (stereo unspecified),0,-5,0,i,i,11*
COc1cc(NC(=O)C2CCCCC2)c(OC)cc1NC(=O)c1ccccc1,-2,21,-2,i,i,-1
COC(CN(C)C(=O)C1CCCN(S(=O)(=O)c2ccc3c(c2)oc(=O)n3C)C1)OC (stereo unspecified),19,7,1,i,i,1
COc1ccc(/C=C2\C(=O)N(c3c(Cl)cc(Cl)cc3Cl)N=C2NC(=O)c2cccc([N+](=O)[O-])c2)cc1,-1,19,6,i,i,13*
CCc1ccc(CNC(=O)C2CCC(=O)N(CCc3ccc(Cl)cc3)C2)nc1 (stereo unspecified),-1,19,1,i,i,1
N#Cc1ccccc1COC(=O)c1cccc(S(=O)(=O)N2CCCC2)c1,-1,-6,0,x,i,-1
Cc1ccc(S(=O)(=O)N2[C@@H](c3ccc(Cl)cc3)C(C(=O)O)=CC[C@H]2c2cccc(Cl)c2)cc1,5,14,4,100*,i,-11
Cc1c(O)c(CN2CCCCC2)cc2c1oc(=O)c1ccccc12,7,59*,-5,i,i,-2
O=C(Nc1ccccc1Cl)c1cc(C2CCCN(C(=O)c3cccs3)C2)on1 (stereo unspecified),x,x,0,x,x,x
CC(C)C[C@@H]1Cc2[nH][nH]c(=O)c2[C@H](c2ccc(Cl)cc2)O1,x,x,0,x,x,x
COc1ccc(C(=O)NC(=S)Nc2ccc(N3CCN(C(C)=O)CC3)cc2)cc1[N+](=O)[O-],0,-9,5,i,i,-1
COc1ccc(NC(=O)c2ccc3[nH]c(C)c(C)c3c2)cc1,-7,-6,-1,i,i,29*
CCCCOc1ccc(C(=O)NCC(=O)N2CCN(C(=O)c3ccco3)CC2)cc1,-2,-1,0,i,i,4
COCCNC(=O)C(c1ccc(C)cc1)N(Cc1cccs1)C(=O)CCC(=O)Nc1ccccn1 (stereo unspecified),-1,3,0,i,i,1
O=C(N/N=C/c1ccc(O)cc1)c1cc(-c2ccccc2)nc2ccccc12,3,-15,1,i,i,13*
O=C(O)CCCNc1cc(N2CCN(C(=O)c3ccco3)CC2)c2noc3c2c1C(=O)c1ccccc1-3,8,9,4,i,i,6
SMILES,CRFR2-BP ag,CRFBP-R2 block,MPTP inh,TMEM16A inh,ANO1 activ,GRIN3A LBD mod
COC(=O)[C@]1(Cc2ccccc2)N[C@H](CN(C)S(=O)(=O)c2ccc(C(C)(C)C)cc2)[C@@H]2C(=O)N(C)C(=O)[C@@H]21,1,-3,1,x,i,15*
O=C(COC(=O)CNC(=O)c1ccccc1)Nc1ccc(F)c([N+](=O)[O-])c1,-2,27,0,i,i,13*
Fc1ccc(Br)cc1C1C=C(c2cccnc2)Nc2ncnn21 (stereo unspecified),53*,-14,0,i,i,1
C/C=C/C=C/C(=O)OC(C)C(=O)Nc1cc([N+](=O)[O-])ccc1OC (stereo unspecified),1,112*,-1,i,i,-2
Cc1ccc(CN2CCC(n3nccc3NC(=O)c3ccccc3C)CC2)o1,-2,-13,3,i,i,1
NC(Cc1c[nH]c2ccccc12)C(=O)Nc1ccccc1 (stereo unspecified),-1,-8,-1,i,i,-4
Cc1ccc(-c2nnn(CC(=O)N(CC(=O)NC3CCCC3)c3ccccc3F)n2)o1,-1,-10,-1,x,i,-1
CC(C)c1c(C(=O)N/N=C/c2ccccc2OCc2c(F)cccc2Cl)nnn1-c1nonc1N,5,1,0,i,i,13*
CC(C)(C)c1ccc(C(=O)c2c[nH]c(C(=O)O)c2)cc1,2,-13,1,i,i,0
Cc1ccc(C(=O)NC(=S)Nc2ccc(NC(=O)c3cccc(Cl)c3)cc2)cc1,28,10,15,i,i,35*
Cc1ccc(-c2csc(NC(=O)CSc3nc4ccccc4[nH]3)n2)cc1,2,2,48,x,i,20*
O=C1CCC(=O)N1c1nc2nc(-c3ccccc3)cc(=O)n2[nH]1,1,-3,-1,i,-24*,-1
CCOC(=O)c1cccc(NC(=O)c2ccc(NC(=O)c3ccco3)cc2)c1,0,-3,0,i,i,31*
COc1ccc(C(CC(=O)Nc2cc(C)ccn2)N2Cc3ccccc3C2=O)cc1 (stereo unspecified),-3,2,-1,i,i,1
NS(=O)(=O)c1ccc(NC(=O)CN2CCN(S(=O)(=O)c3cccs3)CC2)cc1,0,-5,0,x,i,4
Cc1cccc(N2C(=O)c3cccc4c(N)ccc(c34)C2=O)c1,268*,-219,0,i,i,-7
CCCc1ccc(-c2cc(NC(=O)CSc3n[nH]c(N)n3)n(-c3ccccc3)n2)cc1,1,-80,2,i,i,18*
O=C(O)/C=C/C(=O)Nc1ccc2nccnc2c1,1,16,-1,25*,i,-3
